Several values for one entry are separate records, joined by “and”; a condition that tells them apart may be missing. Equal values may be shown once. This is part of a sample that, as a whole, favours compounds with a hit. Of some 83,000 tested, about 20% had one in any assay.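 96-well plates, one dose, 48 hours. Percent growth reported; active if below 10.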 Unmarked numbers belong to inactive results. Activity calls are given as the source filed them.
What follows are molecules tested on MDA-MB-468 breast (assay: NCI-60 one-dose screen, 48 h (100 = growth as untreated, 0 = no growth, -100 = all killed)). Details: 10 µM unless noted.

Row | Structure (SMILES) | growth
1 | CCOc1nc(-c2ccccc2)cc2c(O)c(C(=O)NCCCO)[nH]c(=O)c12 | 95%
2 | CC(C)[C@@H](C)/C=C/[C@@H](C)[C@H]1CCC2=C3C=CC4=CC(=O)CC[C@]4(C)[C@H]3CC[C@@]21C | 97.3%
3 | Oc1c(Cl)cc(Cl)c2ccc(Cn3cc(-c4cc(C(F)(F)F)cc(C(F)(F)F)c4)nn3)nc12 | 18.6%
4 | CC(CN(C)C)Oc1ccc(OC(C)CN(C)C)c2c1C(=O)c1ccccc1C2=O (stereo not given) | 33.2%
5 | COc1ccc(-c2nn(Cc3ccccc3)c3c2-c2oncc2CC3)cc1OC | 99.9%
6 | Cc1ccsc1C(=O)CC(=O)C(F)(F)C(F)(F)C(F)(F)F | 112%
7 | c1ccc(OCC[P+](c2ccccc2)(c2ccccc2)c2ccccc2)cc1 | -18.1% (active)
8 | c1ccc(C2=Nc3ccccc3SC2)cc1 | 122%
9 | O=C(CCCCCCN1CC(=O)N2[C@@H](c3cccc(Cl)c3)c3[nH]c4ccccc4c3C[C@H]2C1=O)NO | 47.2%
10 | COC1(OC)C2(Cl)CCC1(Cl)C(Cl)=C2Cl | 111%
11 | COc1ccc(/C=N\Nc2nc(SCCC(C)C)nc(-c3ccc(OC)cc3)c2C#N)cc1 | 35.9%
12 | C#CC#CC#CC#CC#CC#CC#CC#CC[C@@H]1OC[C@@H](COC(=O)O[C@@H](C(=O)O[C@H]2C[C@@]3(O)[C@@H](OC(=O)c4ccccc4)[C@@H]4[C@]5(OC(C)=O)CO[C@@H]5C[C@H](O)[C@@]4(C)C(=O)[C@H](OC(C)=O)C(=C2C)C3(C)C)[C@@H](NC(=O)c2ccccc2)c2ccccc2)O1 | -4.7% (active)
13 | CC(C)(C)OC(=O)N1CCN(S(=O)(=O)/N=C2\NC(=O)NC2=C(Cl)Cl)CC1 | 63.7%
14 | O=C1/C(=C/c2ccccc2)CN(C(=O)CCN2CCC(=NO)CC2)C/C1=C\c1ccccc1 | -22.7% (active)
15 | CC(C)(C)n1cc(-c2ccnc(NCCCNS(=O)(=O)c3ccc(F)cc3)c2)c(-c2cccc(O)c2)n1 | 24.3%
16 | O=C(O)c1cc2ccccc2s1 | 112%
17 | Cc1nc2cc(Nc3nc(Nc4ccc(F)cc4)nc(-c4ccc(Cl)cc4)n3)ccc2n1Cc1ccccc1 | 74.3%
18 | Fc1ccc2nc(-c3nc(-c4ccccc4)n4ccccc34)[nH]c2c1 | -68.1% (active)
19 | N=C(N)c1ccc(-c2ccc(-c3cccs3)s2)nc1 | -51% (active)
20 | C=C(C)[C@H]1CC/C(C)=C/CC[C@]2(C)O[C@H]2CC/C(COC(=O)[C@@H](OC(C)=O)[C@H](NC(=O)c2ccccc2)c2ccccc2)=C\[C@@H]1O | 84.4%

Row | Structure (SMILES) | growth
21 | CCN(CC)c1ccc(/C=C/C2=[N+](C)c3ccccc3C2(C)C)cc1 | 20.4%
22 | c1ccc(CNc2ncnc3scc(-c4cccs4)c23)nc1 | 12%
23 | Cc1ccc(N2CCN(C3=C(Cl)C(=O)c4ncccc4C3=O)CC2)cc1 | -63.9% (active)
24 | NC(N)=Nc1ccc(Oc2cccc(NC(N)=Nc3ccc(Br)cc3)c2)cn1 | 8.74% (active)
25 | Nc1nc(-c2cccc3ccccc23)cc2ccccc12 | -4.35% (active)
26 | C[C@]1(O)CC(=O)[C@]2(O)C3=C(C=C[C@]2(O)C1)C(=O)c1c(O)cccc1C3=O | -57.5% (active)
27 | Cc1nc2sc(C(=O)Nc3ccccc3Cl)c(N)c2cc1C(C)O (stereo not given) | 70.1%
28 | Cc1nc(Nc2ccc(Cl)cc2)c2cnn(-c3ccccc3)c2n1 | 98.3%
29 | CO[C@H]1CC(=O)n2c3ccccc3c3c4c(c5c6ccccc6n1c5c32)C(=O)NC4=O | 34.2%
30 | C=C1C(=O)O[C@H]2[C@H]1CC/C(C(=O)Nc1ccc(OC)c(C(N)=O)c1O)=C\CC[C@@]1(C)O[C@@H]21 | 20.4%
31 | CC(=O)OCC1OC(OC(C)=O)C(OC(C)=O)C(OC(C)=O)C1OC(C)=O (stereo not given) | 95.5% and 108%
32 | CCOC(=O)/C=C/C(=O)[C@H](CC(C)C)NC(=O)[C@H](Cc1ccccc1)NC(=O)OCc1ccccc1 | -21.5% (active)
33 | Cc1[nH]c2ncnc(Oc3ccc(NC(=O)Nc4ccc(Cl)c(C(F)(F)F)c4)cc3)c2c1C | 69.5%
34 | COc1cc(C2NC(c3ccc(Cl)cc3)C(C)/C(=N/NC(N)=S)C2C)cc(OC)c1OC (stereo not given) | 88%
35 | Oc1ccccc1/C=N/N=C/c1c(O)ccc2ccccc12 | 83.4%
36 | COC(=O)c1cc(O)c2c(c1C(=O)OC)C[C@H]1[C@@H]3CC=C4C[C@@H](O)CC[C@]4(C)[C@H]3CC[C@]21C | 35.3%
37 | Cc1nc([P+](c2ccccc2)(c2ccccc2)c2ccccc2)c(Sc2sc(-c3ccccc3)nc2[P+](c2ccccc2)(c2ccccc2)c2ccccc2)o1 | -31.6% (active)
38 | CC(C(C(=O)N1CCCCC1)N1CCCCC1)N1CCCCC1 (stereo not given) | 115%
39 | C=C(C)[C@@H]1CC[C@]2(C)[C@H](CC=C3[C@@H]4C[C@](C)(C(=O)N5CCN(C)CC5)CC[C@]4(C)CC[C@]32C)[C@@]1(C)CCC#N | 38.3%
40 | CCOC(=O)c1cnc2cc(Cl)c(F)cc2c1Nc1cccc(NS(C)(=O)=O)c1 | 87.6%

From PubChem BioAssay (NCI)
